This passage reports Potency and outcome results from PubChem BioAssay (NCATS).

Values without a mark were called inactive. Inconclusive results are not listed. Calls of active or inactive are those of the source. Unless noted, calls come from the whole dose curve; as a rule, active = well fitted curve in the direction sought with a large enough effect; inconclusive = small, poorly fitted or top-dose-only effect, or another doubt; inactive = no such curve, though single readings can be large; an effect the other way counts as inactive or inconclusive.

Assay [1] deals with Cytochrome P450 1A2 (Homo sapiens) (UniProt P05177). The assay is described as follows: p450-cyp1a2 (AID 410; calls by dose curve; note: potency is the fitted concentration of half-maximal effect). The procedure, abridged: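 Luminescent demethylation readout: Luciferin-ME (100uM, equal to Km) turned over by 20nM CYP1A2 for 60 min at room temperature after NADPH regeneration addition, following 10 min compound preincubation. Normalization used 57 uM furafylline as full inhibition.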

Assay [2] addresses Glucocorticoid receptor (Homo sapiens) (UniProt P04150). The assay is described as follows: GR-GFP Redistribution (AID 450;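 active = compounds whose dose series gives a full or clear partial fitted curve of increased nuclear translocation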; note: potency is the fitted concentration of half-maximal effect). Conditions: U2OS GR-GFP nuclear translocation, laser cytometry, 2 h.
Assay [3] shares this target. The assay can be described thus: GR-EFC Redistribution (AID 451; calls by dose curve; note: potency is the fitted concentration of half-maximal effect). Conditions: CHO-K1 GR-EFC translocation, beta-gal luminescence, 2 h. The procedure, abridged:
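Translocation of GR-ED fusion to nuclear EA restores b-gal, read by luminescence after 1 h room-temperature detection. Engineered CHO-K1 biosensor cells, 1,000/well, exposed 2 h at 37 C to titrations up to 46 uM final.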

In assay [4] the target is Mitogen-activated protein kinase 10 (Mus musculus) (UniProt Q61831). The assay is described as follows: JNK3 AlphaScreen Assay (AID 530; active = well fitted curve in either direction with a large enough effect, not every such curve was filed as active;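 note: kinase came from lysate of stimulated human HepG2 cells; potency is the fitted concentration of half-maximal effect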). The procedure, abridged: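 qHTS titrations with 15 min compound pre-incubation before adding ATP (10 uM final). Read-out: AlphaScreen of Ser73-phosphorylated biotin-GST-cJun using HepG2 lysate JNK3 activated by IL-1β and TNFα.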
For orientation: Bead proximity is the source of the signal in Alpha formats.

For assay [5], the target named is Cytochrome P450 2C9 (Homo sapiens) (UniProt P11712). The assay is described as follows: qHTS Assay for Inhibitors and Substrates of Cytochrome P450 2C9 (AID 883). Note: potency is the fitted concentration of half-maximal effect; nearly all actives have a fitted effect of over 60% in size. The procedure, abridged:
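Turnover of Luciferin-H (100uM, KM) by 10nM human CYP2C9 was measured over 60 min at 37C with NADPH regeneration; inhibitors and some substrates reduce luminescence. Data normalized to sulphaphenazole 57uM.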

Assay [6] deals with Cytochrome P450 3A4 (Homo sapiens) (UniProt P08684). The assay can be described thus: qHTS Assay for Activators of Cytochrome P450 3A4 (AID 885). Note: nearly all actives have a fitted effect of over 65% in size. The procedure, abridged: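 Luminescent readout of luciferin formed from 25 uM Luciferin-PPXE (KM level) by 20 nM CYP3A4 in 200 mM KPO4, with 60 min NADPH-driven reaction at room temperature after 10 min compound exposure. Ketoconazole (57 uM) defined 100% inhibition.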

Assay [7] addresses Cytochrome P450 2D6 (Homo sapiens) (UniProt P10635). The assay is described as follows: qHTS Assay for Inhibitors and Substrates of Cytochrome P450 2D6 (AID 891). Note: potency is the fitted concentration of half-maximal effect; nearly all actives have a fitted effect of over 60% in size. The procedure, abridged:
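Luminescent read-out of luciferin formed by 5 nM human CYP2D6 demethylating 30 uM Luciferin-ME EGE (Km level) over 60 min at room temperature after NADPH regeneration addition. Data normalized to full inhibition by 1.43 uM quinidine.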
For orientation: qHTS replaces the single test concentration by a dilution series.

Assay [8] concerns the target Cytochrome P450 2C19 (Homo sapiens) (UniProt P33261). The assay can be described thus: qHTS Assay for Inhibitors and Substrates of Cytochrome P450 2C19 (AID 899). Note: potency is the fitted concentration of half-maximal effect; nearly all actives have a fitted effect of over 60% in size. The procedure, abridged: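 Reactions contain 5nM enzyme, 10uM Luciferin-H EGE (KM) and 50mM KPO4; compound preincubates 10 min at 37C, NADPH regeneration starts turnover for 60 min. Luminescence after detection reagent gives activity.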

In assay [9] the target is DNA dC->dU-editing enzyme APOBEC-3G (Homo sapiens) (UniProt Q9HC16). The assay can be described thus: qHTS for inhibitors of Vif-A3G interactions: Validation (AID 588379). The procedure, abridged: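 Yellow fluorescence (Ex 488, Em 500-530) of Vif-coexpressing HeLa A3G-eYFP cells, scanned by Acumen cytometer, reports blocked A3G degradation. Cells plated at 700/well overnight at 37 deg C before compound addition, then a further overnight compound incubation at 37 deg C.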

The target of assay [10] is Furin (Homo sapiens) (UniProt P09958). The assay is described as follows: Furin counterscreen qHTS for Zika virus inhibitors (AID 1347149).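 Note: purified recombinant full-length human furin enzyme at 5 nM; fluorescence gain from furin cutting a BOC-RVRR-AMC peptide substrate over 15 min; top concentration of the series differs between compounds; nearly all actives have a fitted effect of over 70% in size.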 The procedure, abridged:
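Counterscreen measures cleavage of 2 microM BOC-RVRR-AMC, below its ~15 microM Km, by 5 nM full-length human furin at pH 7.0 after a 15-min compound preincubation. Inhibition derives from the 15-min fluorescence increase at 37C.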

Assay [11] is described as follows: Confirmatory screen NINDS Rhodamine qHTS for Zika virus inhibitors (AID 1347161). Note: potency is the fitted concentration of half-maximal effect; nearly all actives have a fitted effect of over 60% in size. The procedure, abridged: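 Rhodamine110-peptide cleavage (1.5 µM substrate) by 25 nM linked NS2B-NS3 enzyme at pH 8.0 (Tris, Tween 20), after 15 min RT preincubation with compounds; 15-min fluorescence change normalized to controls and Hill-fitted.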
Assay [12] has as its system Zika virus NS2B-NS3 protease (linked). The assay is described as follows: 384 well plate NINDS AMC confirmatory qHTS for Zika virus inhibitors (AID 1347163). Note: potency is the fitted concentration of half-maximal effect; nearly all actives have a fitted effect of over 50% in size. The procedure, abridged: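 Fluorescence at 355/460 nm was read after 25 minutes of cleavage of 30 microM Ac-VKTGKR-AMC at room temperature, in the dark. Before substrate addition, compounds (up to 1 mM final) sat ~15 minutes with 5, 30 or 60 nM linked protease. Signals were normalized to no-enzyme and no-inhibitor wells.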

Assay [13] relates to Zika virus NS2B-NS3 protease (linked construct). The assay is described as follows: 384 well plate NINDS Rhodamine confirmatory qHTS for Zika virus inhibitors (AID 1347164).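 Note: fluorescence from protease cleavage of Ac-LKRR-rhodamine 110 substrate; potency is the fitted concentration of half-maximal effect; nearly all actives have a fitted effect of over 65% in size.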 The procedure, abridged: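 Linked NS2B-NS3 protease (final 5, 30 or 60 nM) preincubated ~15 minutes with compounds, then 10 microM Ac-LKRR-Rhodamine 110 added. Fluorescence (485/538 nm) read after 25 minutes at room temperature, normalized to no-enzyme and no-inhibitor controls.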

The nature of assay [14]: Vero cells viability qHTS for Zika virus inhibitors (AID 1347167). The procedure, abridged:
(§1)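 Luminescent ATP readout (CellTiter Glo) after 30 min at 37 degrees C gives viability; cells in DMEM + 4% FBS were treated 24 to 48 hours with compound, following overnight attachment.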

The nature of assay [15]: HepG2 cells viability qHTS for Zika virus inhibitors (AID 1347168). The procedure, abridged: as §1
The nature of assay [16]: Tertiary RLuc qRT-PCR qHTS assay for Zika virus inhibitors (AID 1347169). Note: top concentration of the series differs between compounds; nearly all actives have a fitted effect of over 55% in size. The procedure, abridged: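 Vero cells (1,000/well) infected with recombinant ZIKV-RLuc (Cambodian) at MOI 1-2 after compound addition, 48-72 hrs at 37 degrees C. Live-cell Renilla luciferase substrate added; luminescence read after 1-1.5 hrs.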
A general note: In qPCR the cycle at which signal appears reflects the starting amount.

Assay [17] can be described thus: Primary qHTS for small molecule stabilizers of the endoplasmic reticulum resident proteome: Secreted ER Calcium Modulated Protein (SERCaMP) assay (AID 1508630). The procedure, abridged:
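The SH-SY5Y reporter protocol was run at 3 concentrations up to 38.3 uM (primary) or 11 concentrations (follow-up): 16 h compound, 100 nM thapsigargin for 4 h, then extracellular luciferase luminescence.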

Assay [18] concerns the target Rap guanine nucleotide exchange factor 3 (Homo sapiens) (UniProt O95398). The assay is described as follows: Confirmatory qHTS for antagonist of cAMP-regulated guanine nucleotide exchange factor 3 (EPAC1) (AID 1645880). Note: potency is the fitted concentration of half-maximal effect; nearly all actives have a fitted effect of over 55% in size. The procedure, abridged:
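Released BODIPY-GDP fluoresces less than Rap1-bound BODIPY-GDP; the signal is followed at 480/540 nm at 5-min intervals over 30 min, after 5 min at room temperature. Reactions contain 100 nM EPAC1, 250 nM RAP1B-BODIPY-GDP and 50 uM GDP; results are normalized to ATA and DMSO.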

The target is the same in assay [19]. The assay can be described thus: Confirmatory qHTS for agonist of cAMP-regulated guanine nucleotide exchange factor 3 (EPAC1) (AID 1645881).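 Note: EPAC1 catalysed release of BODIPY-GDP from Rap1B seen as fluorescence loss; nearly all actives have a fitted effect of over 75% in size.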
Assay [20] has as its target Glutathione peroxidase 1 (Homo sapiens) (UniProt P07203). The assay can be described thus: Primary qHTS Assay for Inhibitors of Recombinant Selenoprotein Glutathione Peroxidase 1 (GPX1) (AID 1845191). Note: nearly all actives have a fitted effect of over 65% in size. The procedure, abridged:
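NADPH consumption tracked by fluorescence at 340/450 nm between t=0 and t=15 min, room temperature. Final mix: 10 nM GPX1, 100 nM glutathione reductase, 1 mM GSH, 0.5 mM NADPH, 0.5 mM cumene hydroperoxide, 0.01% BSA; 30 min compound–enzyme preincubation.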

Chain of Rap guanine nucleotide exchange factor 3 (Homo sapiens) (O95398 whole entry, looked up): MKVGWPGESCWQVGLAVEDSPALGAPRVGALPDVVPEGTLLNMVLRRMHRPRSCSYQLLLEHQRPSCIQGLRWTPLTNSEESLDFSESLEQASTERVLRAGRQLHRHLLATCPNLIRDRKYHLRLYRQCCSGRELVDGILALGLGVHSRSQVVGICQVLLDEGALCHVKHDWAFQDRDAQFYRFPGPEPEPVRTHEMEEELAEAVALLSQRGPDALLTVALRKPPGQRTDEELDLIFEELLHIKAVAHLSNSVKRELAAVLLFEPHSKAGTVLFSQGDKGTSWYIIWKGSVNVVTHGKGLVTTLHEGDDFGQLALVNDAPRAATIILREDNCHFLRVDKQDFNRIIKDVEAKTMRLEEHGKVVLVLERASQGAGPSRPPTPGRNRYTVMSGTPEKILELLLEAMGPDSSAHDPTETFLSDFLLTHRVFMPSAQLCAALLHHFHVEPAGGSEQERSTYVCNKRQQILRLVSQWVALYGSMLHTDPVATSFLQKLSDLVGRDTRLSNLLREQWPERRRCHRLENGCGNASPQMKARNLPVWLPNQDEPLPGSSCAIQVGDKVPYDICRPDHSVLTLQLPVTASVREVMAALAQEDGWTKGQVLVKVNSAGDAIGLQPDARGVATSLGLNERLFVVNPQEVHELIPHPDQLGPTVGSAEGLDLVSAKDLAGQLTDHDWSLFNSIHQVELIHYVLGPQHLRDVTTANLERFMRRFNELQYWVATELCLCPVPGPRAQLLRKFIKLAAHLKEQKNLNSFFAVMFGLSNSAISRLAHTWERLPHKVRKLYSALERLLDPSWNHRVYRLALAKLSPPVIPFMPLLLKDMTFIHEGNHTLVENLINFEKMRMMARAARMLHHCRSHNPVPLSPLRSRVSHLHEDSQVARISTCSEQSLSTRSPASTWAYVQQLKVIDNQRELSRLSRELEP
Chain of Glucocorticoid receptor (Homo sapiens) (P04150 whole entry, looked up): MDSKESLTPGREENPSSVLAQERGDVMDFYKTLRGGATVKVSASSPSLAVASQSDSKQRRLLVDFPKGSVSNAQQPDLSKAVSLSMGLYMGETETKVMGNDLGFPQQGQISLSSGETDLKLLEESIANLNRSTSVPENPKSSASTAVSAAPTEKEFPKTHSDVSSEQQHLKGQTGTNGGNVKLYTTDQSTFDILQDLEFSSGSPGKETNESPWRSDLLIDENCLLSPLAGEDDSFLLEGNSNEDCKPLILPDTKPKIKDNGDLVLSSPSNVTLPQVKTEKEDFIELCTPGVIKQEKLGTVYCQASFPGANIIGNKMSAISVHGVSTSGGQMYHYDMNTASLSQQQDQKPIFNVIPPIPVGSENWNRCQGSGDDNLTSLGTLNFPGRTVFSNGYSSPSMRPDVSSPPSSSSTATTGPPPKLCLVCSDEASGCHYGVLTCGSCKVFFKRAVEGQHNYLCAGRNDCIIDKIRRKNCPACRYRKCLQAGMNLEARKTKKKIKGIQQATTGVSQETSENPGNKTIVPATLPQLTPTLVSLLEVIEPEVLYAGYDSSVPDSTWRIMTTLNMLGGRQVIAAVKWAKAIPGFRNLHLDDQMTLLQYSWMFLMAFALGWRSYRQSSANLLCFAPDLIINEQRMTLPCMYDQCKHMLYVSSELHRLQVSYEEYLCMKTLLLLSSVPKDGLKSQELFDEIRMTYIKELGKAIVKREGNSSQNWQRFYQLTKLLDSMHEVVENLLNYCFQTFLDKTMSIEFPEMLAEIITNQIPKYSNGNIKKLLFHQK
Chain of DNA dC->dU-editing enzyme APOBEC-3G (Homo sapiens) (Q9HC16 whole entry, looked up): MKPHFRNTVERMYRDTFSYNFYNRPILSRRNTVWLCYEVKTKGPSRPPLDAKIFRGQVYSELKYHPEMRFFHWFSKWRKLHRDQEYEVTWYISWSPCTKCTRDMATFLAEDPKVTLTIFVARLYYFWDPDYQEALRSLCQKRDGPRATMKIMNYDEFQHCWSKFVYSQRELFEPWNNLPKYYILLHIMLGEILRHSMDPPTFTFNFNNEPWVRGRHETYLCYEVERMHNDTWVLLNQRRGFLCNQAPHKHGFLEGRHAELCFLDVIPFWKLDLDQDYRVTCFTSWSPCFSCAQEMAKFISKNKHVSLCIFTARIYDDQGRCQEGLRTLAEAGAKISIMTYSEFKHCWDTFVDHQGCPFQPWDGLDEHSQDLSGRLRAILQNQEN
Chain of Glutathione peroxidase 1 (Homo sapiens) (P07203 whole entry, looked up): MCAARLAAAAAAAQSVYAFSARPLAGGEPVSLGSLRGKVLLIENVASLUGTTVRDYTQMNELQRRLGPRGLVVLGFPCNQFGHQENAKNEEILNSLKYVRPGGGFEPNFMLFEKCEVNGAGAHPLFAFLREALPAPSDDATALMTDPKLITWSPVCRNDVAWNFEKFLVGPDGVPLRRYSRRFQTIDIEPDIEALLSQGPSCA
Chain of Cytochrome P450 2D6 (Homo sapiens) (P10635 whole entry, looked up): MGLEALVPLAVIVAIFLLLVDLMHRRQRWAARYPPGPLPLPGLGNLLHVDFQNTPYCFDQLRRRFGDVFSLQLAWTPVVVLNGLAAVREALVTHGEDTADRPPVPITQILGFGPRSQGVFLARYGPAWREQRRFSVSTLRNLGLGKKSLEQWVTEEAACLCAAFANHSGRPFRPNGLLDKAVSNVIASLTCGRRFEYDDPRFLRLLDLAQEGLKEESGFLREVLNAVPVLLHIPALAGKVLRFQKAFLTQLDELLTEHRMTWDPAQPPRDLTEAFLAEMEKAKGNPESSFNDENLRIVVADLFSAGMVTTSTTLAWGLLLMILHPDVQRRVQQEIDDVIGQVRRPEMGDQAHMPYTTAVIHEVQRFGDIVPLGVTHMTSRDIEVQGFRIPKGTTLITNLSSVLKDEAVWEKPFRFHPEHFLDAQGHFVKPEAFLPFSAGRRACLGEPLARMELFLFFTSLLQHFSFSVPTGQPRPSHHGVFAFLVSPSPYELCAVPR
Chain of Cytochrome P450 1A2 (Homo sapiens) (P05177 whole entry, looked up): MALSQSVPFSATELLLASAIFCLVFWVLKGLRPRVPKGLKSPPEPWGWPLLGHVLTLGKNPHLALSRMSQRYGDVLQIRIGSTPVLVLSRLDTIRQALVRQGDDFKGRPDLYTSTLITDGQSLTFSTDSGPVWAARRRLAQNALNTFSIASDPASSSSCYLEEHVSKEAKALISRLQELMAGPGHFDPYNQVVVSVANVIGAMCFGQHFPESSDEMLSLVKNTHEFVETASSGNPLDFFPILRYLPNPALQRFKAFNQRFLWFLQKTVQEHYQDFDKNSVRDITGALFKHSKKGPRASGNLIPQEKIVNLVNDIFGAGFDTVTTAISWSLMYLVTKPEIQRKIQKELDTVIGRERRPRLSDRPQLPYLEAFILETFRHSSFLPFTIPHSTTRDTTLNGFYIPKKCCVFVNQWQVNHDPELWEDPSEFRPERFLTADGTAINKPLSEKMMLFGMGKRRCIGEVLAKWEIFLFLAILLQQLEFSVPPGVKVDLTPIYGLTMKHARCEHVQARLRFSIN
Chain of Cytochrome P450 2C9 (Homo sapiens) (P11712 whole entry, looked up): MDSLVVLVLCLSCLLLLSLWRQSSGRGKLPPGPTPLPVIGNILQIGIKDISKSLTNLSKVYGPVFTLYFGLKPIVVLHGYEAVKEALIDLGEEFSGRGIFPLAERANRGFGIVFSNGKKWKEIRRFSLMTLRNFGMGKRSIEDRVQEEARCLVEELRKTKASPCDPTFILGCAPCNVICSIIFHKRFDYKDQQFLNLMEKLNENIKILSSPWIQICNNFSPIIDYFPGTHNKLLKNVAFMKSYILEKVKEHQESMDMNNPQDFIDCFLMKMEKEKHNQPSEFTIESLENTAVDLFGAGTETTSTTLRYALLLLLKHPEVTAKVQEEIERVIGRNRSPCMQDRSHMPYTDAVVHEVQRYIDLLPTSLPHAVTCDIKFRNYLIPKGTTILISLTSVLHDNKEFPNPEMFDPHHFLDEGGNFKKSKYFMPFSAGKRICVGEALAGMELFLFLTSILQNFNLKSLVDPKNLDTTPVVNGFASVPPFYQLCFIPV
Chain of Cytochrome P450 3A4 (Homo sapiens) (P08684 whole entry, looked up): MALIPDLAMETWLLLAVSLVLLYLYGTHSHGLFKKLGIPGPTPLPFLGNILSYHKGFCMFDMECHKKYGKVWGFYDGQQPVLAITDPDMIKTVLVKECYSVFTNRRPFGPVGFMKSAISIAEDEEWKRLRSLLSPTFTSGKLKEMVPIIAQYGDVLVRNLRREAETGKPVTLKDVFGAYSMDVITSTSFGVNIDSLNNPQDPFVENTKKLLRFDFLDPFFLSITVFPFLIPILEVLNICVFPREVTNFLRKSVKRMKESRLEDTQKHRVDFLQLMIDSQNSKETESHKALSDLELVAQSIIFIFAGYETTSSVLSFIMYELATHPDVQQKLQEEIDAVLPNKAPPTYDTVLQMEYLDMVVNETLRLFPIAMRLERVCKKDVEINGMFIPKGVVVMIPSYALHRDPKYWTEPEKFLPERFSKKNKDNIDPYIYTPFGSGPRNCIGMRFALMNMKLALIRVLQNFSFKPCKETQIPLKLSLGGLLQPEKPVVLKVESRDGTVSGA
Chain of Cytochrome P450 2C19 (Homo sapiens) (P33261 whole entry, looked up): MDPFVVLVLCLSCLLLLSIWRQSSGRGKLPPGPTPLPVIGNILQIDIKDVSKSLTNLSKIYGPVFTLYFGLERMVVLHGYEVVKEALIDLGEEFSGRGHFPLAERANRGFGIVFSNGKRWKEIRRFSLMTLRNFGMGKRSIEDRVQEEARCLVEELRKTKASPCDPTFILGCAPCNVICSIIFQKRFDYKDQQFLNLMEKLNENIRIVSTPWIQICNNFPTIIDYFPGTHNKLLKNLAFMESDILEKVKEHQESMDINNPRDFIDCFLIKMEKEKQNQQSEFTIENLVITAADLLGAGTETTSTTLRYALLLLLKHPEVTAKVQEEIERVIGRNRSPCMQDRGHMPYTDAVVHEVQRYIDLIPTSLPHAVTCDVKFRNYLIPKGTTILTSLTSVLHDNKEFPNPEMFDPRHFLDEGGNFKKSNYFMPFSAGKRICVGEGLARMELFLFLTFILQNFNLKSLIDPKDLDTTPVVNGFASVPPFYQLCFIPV

Regarding `C=CC(C)(C)c1[nH]c2ccccc2c1C1=C(O)C(=O)C(c2c[nH]c3c(CC=C(C)C)cccc23)=C(O)C1=O`, the Potency in assay [1] was 25.1 µM (active); in assay [2] it was over 46 µM; in [3], over 46 µM; in assay [4], 6.31 µM (active); in assay [5], 7.94 µM (active); in assay [7], 0.0063 µM (active). Moreover, the Potency was 1.26 µM (active) in assay [8]; 49.4 µM (active) in assay [11]; 11.2 µM (active) in [12]; 0.631 µM (active) in assay [13]; 4.98 µM (active) in assay [18]. The Potency entry in assay [6], in assay [9], in assay [10], in assay [14], in assay [15] and in [16] was “inactive” each time. Also, the Potency entry in [17] and in assay [20] was “inactive” in each case. Besides, the compound was called inactive in assay [19].
